Screening results (PubChem BioAssay)
14-3-3 Bad inh: inhibitors of 14-3-3 zeta/Bad binding, primary screen, biochemical, TR-FRET, bovine 14-3-3 zeta; 220,000 compounds, 0.71% hits; inhibition, % at 21.7 µM; TR-FRET 14-3-3zeta/Dy647-pBad peptide displacement, 1 h;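 active = inhibition above about 70%, limit read from the data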;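 note: 0% = full 14-3-3 plus peptide FRET controls and 100% = background without 14-3-3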
Target sequence (P63103 whole entry, looked up): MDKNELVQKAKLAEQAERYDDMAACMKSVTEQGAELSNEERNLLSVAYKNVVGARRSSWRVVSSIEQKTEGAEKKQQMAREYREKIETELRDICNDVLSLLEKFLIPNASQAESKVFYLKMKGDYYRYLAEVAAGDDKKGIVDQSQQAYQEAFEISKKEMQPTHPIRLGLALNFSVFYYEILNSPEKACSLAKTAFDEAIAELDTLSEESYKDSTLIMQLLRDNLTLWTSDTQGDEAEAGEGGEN
Arbovirus inh: antivirals against arbovirus infection, primary screen, cell-based, full library, 10K replicate subset | arbovirus infection cell-based antiviral screen | 200,000 compounds, 0.37% hits | inhibition, % at 10 µM; in the data active = inhibition above about 30%
Mcl1-Noxa inh: Mcl-1/Noxa binding inhibitors, primary screen, biochemical, TR-FRET, 1536-well | Induced myeloid leukemia cell differentiation protein Mcl-1 (Homo sapiens), Q07820 | TR-FRET Mcl-1/Noxa peptide binding, 2 h | inhibition, % at 21.7 µM | 220,000 compounds, 1.5% hits | AID 1022, 2008;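 active = compounds that cut the protein-peptide binding signal by more than 50% relative to plate controls in a single-dose test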;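 note: His-tagged Mcl-1 with rhodamine Noxa BH3 peptide and terbium anti-His antibody; 0% = Mcl-1 plus Noxa peptide wells and 100% = peptide-only wells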
Target sequence (Q07820 whole entry, looked up): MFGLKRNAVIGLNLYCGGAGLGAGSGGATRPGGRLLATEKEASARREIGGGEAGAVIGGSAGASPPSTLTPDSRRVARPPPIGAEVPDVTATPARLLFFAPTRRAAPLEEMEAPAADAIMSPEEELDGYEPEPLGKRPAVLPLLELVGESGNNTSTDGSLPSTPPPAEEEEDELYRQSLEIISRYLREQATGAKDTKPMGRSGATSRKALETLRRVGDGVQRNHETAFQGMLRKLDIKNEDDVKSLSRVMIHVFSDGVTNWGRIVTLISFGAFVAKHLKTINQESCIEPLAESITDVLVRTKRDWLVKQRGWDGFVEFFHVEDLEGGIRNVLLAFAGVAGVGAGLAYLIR
Mcl1-Bid inh: Mcl-1/Bid binding inhibitors, primary screen, biochemical, TR-FRET, 1536-well | TR-FRET Mcl-1/Bid-Dy647 peptide binding | inhibition, % at 21.7 µM | AID 1021, 2008 | Induced myeloid leukemia cell differentiation protein Mcl-1 (Homo sapiens), Q07820 | 220,000 compounds, 0.97% hits;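 active = compounds that cut the binding signal by more than half at the single screening dose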;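 note: His-tagged Mcl-1 with europium anti-His antibody binding Bid BH3 peptide; 0% = Mcl-1 plus peptide wells and 100% = peptide-only wells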
Mcl-1 Bim block: inhibitors of Bim peptide binding to Mcl-1, primary screen, biochemical, bead-based flow cytometry, multiplex; Induced myeloid leukemia cell differentiation protein Mcl-1 (Homo sapiens), Q07820; Bim peptide-Mcl-1 binding; inhibition, % at 10 µM; 190,000 compounds, 0.1% hits; AID 1009, 2008; in the data active = inhibition above about 40%;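 note: 0% = no compound tracer wells and 100% = peptide blocker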
* marks the source's active call; other numbers are inactive results; / = not tested or not shown. Only some compounds are listed: those with a hit (about 3% of all), similar ones and a draw of the others.

SMILES	14-3-3 Bad inh	Arbovirus inh	Mcl1-Noxa inh	Mcl1-Bid inh	Mcl-1 Bim block
COc1ccc(C2N(c3ccc4c(c3)OCCO4)C(=O)C2(F)F)cc1OC (centres undefined)	-7.3	/	-22.3	-13.9	/
C=CCN1C(=O)/C(=C2/Sc3ccc(OC)cc3N2C)SC1=Nc1ccccc1	-10.5	-7.8	-1.1	-30.6	-4.0
O=C(O)CCC(=O)N1N=C(c2ccc(Br)cc2)CC1c1cccs1 (centres undefined)	82.1*	8.7	8.3	-39.0	-2.0
Cc1cc(OCC(=O)Nc2nnc(C3CC3)s2)ccc1[N+](=O)[O-]	-12.8	-16.5	-2.2	-5.4	0.0
Cc1ccc(-c2nc(NC(=O)c3cc(C(C)(C)C)nn3C)sc2C)cc1Cl	0.4	/	-1.4	3.6	/
O=C(Nc1cc(C(F)(F)F)ccc1N1CCOCC1)c1ccc2ccccc2n1	8.3	-0.9	67.7*	-21.4	-6.0
CCOC(=O)C1CNc2cc(S(=O)(=O)CC)ccc2O1 (centres undefined)	6.7	13.3	13.6	-27.3	0.0
Cc1ccc(-c2csc(NC(=O)C3CC=CCC3C(=O)O)c2C(=O)OC(C)C)cc1 (centres undefined)	-9.7	46.9*	28.7	-29.5	-10.0
COc1ccc(-c2nn(-c3ccccc3)cc2C(=O)N/N=C/c2ccc([N+](=O)[O-])o2)cc1	-8.2	-12.3	51.9*	20.8	0.0
CCCn1c(SCC(=O)c2c[nH]c3ccccc23)nnc1-c1ccncc1	-3.0	1.1	23.1	-19.9	-8.0
CC(C)(C)OC(=O)C1C(=O)CC(C)(O)C(C(=O)OC(C)(C)C)C1c1cccnc1 (centres undefined)	80.0*	1.3	-3.0	-16.5	1.0
COc1cc2c3c(c1)c(C1=NC(=S)NC1=O)c(O)n3C(C)(C)C=C2C	7.4	3.0	21.6	6.5	-3.0
Cc1ccc(C(O)P(=O)(OCc2ccccc2)c2ccc(N(C)C)cc2)cc1 (centres undefined)	-8.8	/	17.2	-21.8	/
Cc1cc(C(C)(C)C)cc(C)c1S(=O)(=O)N1CC(=O)Nc2ccccc21	2.1	/	14.2	10.8	/
O=C(CSc1ccsc1[N+](=O)[O-])N1CCN(c2ccc(Cl)cc2)CC1	10.0	-5.5	95.3*	-0.9	-4.0
Cc1ccc(/C=C/C(=O)N2CCc3ccccc32)o1	0.5	1.4	61.2*	-89.0	-5.0
O=C(Nc1nc2ccccc2s1)C1=NN(c2ccccc2)C(=O)CC1	-17.6	21.1	8.0	-31.4	-4.0
CCN1CCN(CCCOc2ccccc2-c2ccccc2)CC1	70.5*	-17.9	3.7	48.9	0.0
COc1ccc(-n2c(O)c(C=Nc3ccccc3)c3ccccc3c2=O)cc1	64.1	-16.6	7.2	22.9	-5.0
COc1ccc(/C=C(\C#N)C(=O)NCCc2ccccc2)cc1OCc1ccccc1	13.2	-7.8	21.7	-14.3	-1.0
O=C1C2C3C=CC(CC3)C2C(=O)N1/N=C/c1ccc(O)c(O)c1 (centres undefined)	-6.8	-29.1	25.7	-88.6	-13.0
Cc1ccc2[nH]c3c(c2c1)CN(C)CC3	74.5*	8.4	-2.1	-14.9	-1.0
CCOC(=O)CSc1nn(C)c(=S)s1	48.9	2.6	-6.8	56.9*	1.0
CCN1C(=O)/C(=C2/Sc3ccc(OC)cc3N2C)SC1=Nc1cccc(O)c1	18.4	-6.6	70.1*	65.1*	1.0
O=c1c2ccccc2nc(/C=C/c2cccnc2)n1Cc1ccccc1	94.3*	3.3	31.1	91.1*	2.0
SMILES	14-3-3 Bad inh	Arbovirus inh	Mcl1-Noxa inh	Mcl1-Bid inh	Mcl-1 Bim block
CSc1ccccc1C(=O)C1CCCN(C(=O)CCc2cccnc2)C1 (centres undefined)	-8.9	-0.2	2.2	3.4	0.0
Cc1nn(CC(=O)N/N=C/c2ccc3c(c2)OCO3)c(C)c1Br	80.5*	1.2	-4.5	-13.1	-7.0
COc1cc(Br)cc(-c2nc3c(c(=O)[nH]c(=O)n3Cc3ccccc3)n2C)c1O	-8.5	52.7*	28.0	-23.4	1.0
O=[N+]([O-])c1ccc2c(OCc3nnc(-c4ccccc4Br)o3)ncnc2c1	7.9	/	61.0*	6.2	/
COC(=O)c1ccc2c(c1)NC(=O)C1CCCN21 (centres undefined)	-0.3	-2.2	64.3*	-1.8	-5.0
O=S(=O)(c1ccc(Cl)cc1)N1CCN(C2CCCCCC2)CC1	-2.9	-3.5	20.3	-9.6	0.0
Cc1nc2c(O)cccc2cc1CO	-8.0	/	-38.8	-47.9	/
CNc1cccccc1=S	14.1	4.2	57.9*	-93.1	0.0
O=Cc1cn(CC(O)CN2CCCCC2)c2ccccc12 (centres undefined)	-13.7	10.0	0.8	-43.9	0.0
O=C(Cn1nnc(-c2ccccc2)n1)NNC(=O)c1ccco1	0.4	-7.7	-8.5	-28.8	0.0
CCOC(=O)Cn1c2ccc(OC)cc2c2nc3ccccc3nc21	34.9	-21.0	25.8	58.9*	3.0
CCn1c(CNC(=O)c2ccccc2F)nnc1SCC(=O)NC1CCCCC1C (centres undefined)	-5.4	5.6	11.7	-10.2	0.0
CN(C)CCCCOc1ccccc1-c1ccccc1	67.8	-8.6	25.3	73.0*	-3.0
CC(C)n1c(=S)[nH]c2c1c(=O)[nH]c(=O)n2C	-0.1	1.2	54.4*	-39.4	-3.0
CC(NC(=O)Cn1cnc2c1c(=O)n(C)c(=O)n2C)c1ccccc1 (centres undefined)	-11.0	-5.0	20.5	94.2*	1.0
CCN(CC)c1ccc(NC(=O)c2cccc(OC)c2)c(C)c1	12.7	-21.4	22.5	-32.6	-1.0
CCCc1ccc(OCC(=O)NNC(=O)c2cccnc2)cc1	-22.1	-2.7	9.3	-18.4	-1.0
COc1cc(C2Nc3cccc4cccc(c34)N2)cc(OC)c1O	-12.0	-0.4	99.7*	9.5	12.0
COc1cccc(NC(=O)N(CCCN2CCOCC2)C(C)c2cc3ccccc3o2)c1 (centres undefined)	/	-2.7	19.5	-32.4	-2.0
Cc1ccc(C2Nc3cccc4cccc(c34)N2)s1	-5.6	0.1	41.9	-23.7	-3.0
CCOC(=O)C1CCCN(c2ccc(NC(=O)c3snc4c(=O)[nH]c(C)nc34)cc2)C1 (centres undefined)	1.0	10.9	84.1*	2.5	0.0
NS(=O)(=O)c1cc(C(=O)OCC(=O)Nc2ccc(Cl)cc2[N+](=O)[O-])ccc1Cl	-7.5	-1.8	22.9	-19.2	0.0
Cc1ccc(NC(=O)CCn2nc([N+](=O)[O-])cc2C)nc1	7.8	8.0	33.5	-1.5	0.0
Cc1cccc(C)c1NC(=O)COC(=O)c1cccnc1	0.5	-1.4	55.8*	-18.4	-1.0
CCCCCCCCCCCCCCCC(O)C(N)CO (centres undefined)	12.1	-44.4	25.6	66.3*	0.0
CC1=NOC(=O)/C1=C/c1ccc(-c2ccc(Cl)cc2)o1	51.0	-45.3	67.0*	67.2*	0.0
O=S(=O)(c1cccs1)N1CCN(S(=O)(=O)c2cccs2)CC1	-10.6	7.0	7.0	-24.0	0.0
